High-throughput results: PubChem BioAssay, Buhrlage Lab, Dana-Farber Cancer Institute and Novartis Institutes for BioMedical Research (Cambridge, Mass)
This is a sample that favours compounds with a hit; in the whole collection about 13% have one here.
USP17 inh: blocks human USP17 ubiquitin-rhodamine cleavage. inhibition, % at 50 µM. 47,000 compounds, 6.5% hits. A8MUK1. purified USP17, Ub-rhodamine cleavage fluorescence, 3 h
Target sequence (A8MUK1 whole entry, looked up): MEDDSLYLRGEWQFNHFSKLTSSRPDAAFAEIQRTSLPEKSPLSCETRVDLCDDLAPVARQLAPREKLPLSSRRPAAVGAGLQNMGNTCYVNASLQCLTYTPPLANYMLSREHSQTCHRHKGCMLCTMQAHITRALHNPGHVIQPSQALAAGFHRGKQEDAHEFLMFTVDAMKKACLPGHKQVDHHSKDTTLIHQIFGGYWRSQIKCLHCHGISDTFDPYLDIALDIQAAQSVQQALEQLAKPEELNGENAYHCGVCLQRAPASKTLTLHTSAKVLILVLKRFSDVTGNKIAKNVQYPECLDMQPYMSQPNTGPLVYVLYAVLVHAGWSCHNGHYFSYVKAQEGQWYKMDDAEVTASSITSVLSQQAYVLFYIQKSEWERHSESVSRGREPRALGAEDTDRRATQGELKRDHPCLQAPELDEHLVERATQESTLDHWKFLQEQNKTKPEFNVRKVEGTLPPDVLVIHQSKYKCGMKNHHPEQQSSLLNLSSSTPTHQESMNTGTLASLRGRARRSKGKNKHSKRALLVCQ
USP8 block: human USP8 deubiquitinase inhibition; P40818; purified USP8, Ub-rhodamine cleavage fluorescence, 30 min; inhibition, % at 20 µM; 47,000 compounds, 4.2% hits; AID 1645853
USP30 block: human USP30 deubiquitinase inhibition; Q70CQ3; 47,000 compounds, 5.3% hits; inhibition, % at 25 µM; AID 1645860; purified USP30, Ub-rhodamine cleavage fluorescence
USP28 inh: human USP28 deubiquitinase inhibition | purified USP28, Ub-rhodamine cleavage fluorescence, 30 min | 47,000 compounds, 3% hits | inhibition, % at 25 µM | Q96RU2 | AID 1645857
Each line names hits and unclear results; the compound was inactive in the other large screens. Rule as the data show it: active = inhibition above about 30%; inactive = the rest.

CSc1nnc(-c2ccc(C(C)(C)C)cc2)n1Cc1ccccc1	USP30 block 33
O=C(Cn1c(=O)n(-c2ccccc2)c(=O)c2oc3ccccc3c21)N1CCCCC1	none
Cc1cc(N)n(-c2nc3ccccc3s2)n1	USP17 inh 35.7, USP30 block 40.9
CC(NC(=O)[C@H](NC(=O)C1CCN(C(=O)[C@H](N)Cc2ccccc2)CC1)C(C)C)c1ccccc1 (stereo partly specified)	USP30 block 31
Cc1n[nH]c(C)c1S(=O)(=O)Nc1ncn(Cc2ccccc2F)n1	none
O=C(Cn1c(=O)[nH]c2ccccc2c1=O)N1CCN(c2ccccc2F)CC1	USP30 block 32
Cc1c(C)n(-c2ccccc2)c2ncn(CC(=O)NCCCc3ccccc3)c(=O)c12	USP17 inh 70
CC(=O)N1CCC(N2CCC[C@H]2c2nc(-c3cncnc3N)no2)CC1	none
COCCCN1CC(=O)N2C(CCc3ccccc3)c3[nH]c4ccccc4c3C[C@@H]2C1=O (stereo partly specified)	none
COc1ccc(NC(=O)C(=O)NCCN2CCN(C(=O)c3c(F)cccc3F)CC2)cc1	USP30 block 33.3
Cc1ccc(Cl)cc1NC(=O)c1ccc(N(C)C)cc1	none
O=C1COc2ccccc2C(=O)N1Cc1ccccc1F	none
COc1ccccc1S(=O)(=O)N1CCC2(CC1)OC(=O)Nc1ccccc12	none
O=C(O)CCSc1nnc(-c2ccc(O)cc2)n1Cc1ccccc1	none
COc1ccc(CC(=O)N2CCCc3c(cnn3C)C2)cc1F	none
COc1ccc(CCNC(=O)c2ccc3c(c2)N(Cc2ccc(F)cc2)C(=O)c2ccccc2S3=O)cc1OC (stereo unspecified)	none
O=C(Nc1ccc(Cn2cncn2)cc1)c1ccc2c(c1)OCO2	USP28 inh 45
O=C(CCc1nnc2n(Cc3ccccc3)c(=O)c3ccccc3n12)NCCN1CCCC1	none
COCCC(=O)N1Cc2c(Cn3ccnc3)nn(C)c2C1	none
CC(NC(=O)c1cc2c(=O)n(C)ccc2n1C)c1ccccc1 (stereo unspecified)	USP8 block 45
O=C(Nc1nc2ccc(F)cc2s1)c1cccc2c(Br)cccc12	USP17 inh 33
O=S(=O)(c1ccc(Cl)cc1)N(Cc1ccccc1)Cc1nnnn1-c1ccccc1	USP30 block 30
CCCC(=O)Nc1ccc2c(c1)C(=O)N(C)C1=NCCN12	none
Cc1cc(NC(=O)CSc2nnc(CNC(=O)c3ccco3)o2)no1	none
O=C(Nc1ccc(N2CCOCC2)cc1)c1cc(=O)[nH]c2ccccc12	USP17 inh 60
Cc1ccc2nc(NC(=O)C3CC(=O)N(Cc4ccccc4)C3)sc2c1 (stereo unspecified)	USP8 block 31
O=C(Nc1nc2ccsc2c(=O)s1)C1CCC1	none
COc1ccc(CNc2ncc(C(=O)NCCN3CCOCC3)c(C)n2)cc1	none
CCOC(=O)C1(Cc2cc(-c3ccccc3F)no2)CCN(Cc2ccccc2O)CC1	none
COc1ccc(CCn2cnc3c4ccccc4n(C)c3c2=O)cc1OC	USP28 inh 67.2
O=C(CCCc1c[nH]c2ccccc12)Nc1ccccc1N1CCOCC1	none
CCOC(=O)C1=C(c2ccccc2)Nc2nc3ccccc3n2C1c1ccccc1 (stereo unspecified)	none
CC1CCCN(CCCNC(=O)c2ccc(N3CCc4ccccc43)s2)C1 (stereo unspecified)	USP28 inh 58
CN1C(=O)c2ccccc2C(=O)[C@@]2(C)CN(Cc3ccccc3)C[C@@H]12	none
COc1ccc(-c2cnn3c2NC(=O)CC3C(=O)Nc2ccc3c(c2)OCO3)cc1 (stereo unspecified)	none
Cc1ccc(-c2nc(SCC(=O)c3c(N)n(C4CC4)c(=O)[nH]c3=O)n[nH]2)cc1	none
CCNC(=O)N(Cc1ccccc1)[C@@H]1CC[C@@H]2C[C@@H]1[C@@H](O)CO2	none
CCOc1ccc(CC(=O)N2CCCC2c2cc(C)on2)cc1 (stereo unspecified)	none
c1ccc2nc(-c3cnccn3)ccc2c1	none
NS(=O)(=O)c1ccc(NC(=O)c2sccc2Oc2ccc(F)cc2[N+](=O)[O-])cc1	USP17 inh 55, USP30 block 61, USP28 inh 32
Cc1ccccc1NC(=O)Cn1c(C)nc2c(c1=O)CCN(Cc1ccccc1)C2	USP8 block 49
COc1cccc(/C=C/c2nc(C#N)c(N3CCN(C(=O)c4cccs4)CC3)o2)c1	USP30 block 52.2
Cc1nc2ccccn2c1C1(O)C(=O)Nc2c(Cl)cc(Cl)cc21 (stereo unspecified)	USP17 inh 52, USP8 block 88
Nc1c(-c2ccccc2)c(COc2ccccc2)nn1-c1nc2ccccc2s1	none
CC(=O)Nc1c(-c2ccc(F)cc2)c(C)nn1-c1ccc(C(=O)NCc2ccccn2)cc1	none
O=C(NCCn1ccc2ccccc21)c1cc2ccccc2oc1=O	USP17 inh 68.4
O=C(NCc1ccc(Br)cc1)c1ccc(-c2cccnc2)nc1	USP30 block 55.2
Cc1ccc(Cn2c(=O)c3ccccc3n3c(CCC(=O)NCC4CCCO4)nnc23)cc1 (stereo unspecified)	USP30 block 39.1 (no result: USP17 inh)
Cc1cccc(OCC(=O)N(c2nc3ccccc3s2)c2ccccc2C)c1	none
N#Cc1ccc(COC(=O)c2ccc3ccccc3n2)cc1	USP28 inh 64
Cc1cnc(-c2cncc(C3CCCN(C(=O)c4cccnc4)C3)n2)[nH]1 (stereo unspecified)	none
CC1(C)CC(NC(=O)c2nc(-c3ccccn3)no2)CC(C)(C)N1	none
Cc1cccc(C(=O)NCC(=O)N2CCN(c3ccc(Cl)cc3)CC2)c1	USP17 inh 33, USP30 block 41
Cc1cccc(-n2c(=O)[nH]c3c(C(N)=O)nc(C4CCCCC4)nc32)c1	USP30 block 49.1
N#Cc1cccc(NC(=O)C(Cc2c[nH]c3ccccc23)NC(=O)c2cccs2)c1 (stereo unspecified)	USP30 block 33
CCc1ccc(NC(=O)Cn2c(=O)n(-c3ccc(CC(=O)NCc4ccco4)cc3)c(=O)c3ccccc32)cc1	USP17 inh 47
O=C(COc1cccc(N2CCCC2=O)c1)N1CCN(C(=O)c2ccco2)CC1	none
CC(=O)Nc1c(-c2ccc(C)cc2)c(C)nn1-c1ccc(C(=O)Nc2cccc(C#N)c2)cc1	USP17 inh 49.2
COC(=O)c1cc(NC(=O)/C=C/c2ccc(Cl)cc2)ccc1N1CCOCC1	USP28 inh 50
Cc1ccc2cccc(Oc3ncnc4sc5c(c34)CCC5)c2n1	none
Cc1cc(=O)n(CC(=O)NCCc2ccc(Cl)cc2)c2c1c(C)nn2-c1ccccc1	none
C/C1=C\CCC(C)C(O)CC(O)C(C)C(O)CCC(C)C(O)CC2(O)OC(CC(OC(=O)CC(=O)O)CC(O)CC(O)CC(O)C(C)C(O)/C=C/C(C)C(C(C)CCCCCCCCN=C(N)N)OC1=O)CC(O)C2O (stereo unspecified)	USP28 inh 51
CC(C)c1ccc(C(C(=O)NC2CCCCC2)N(C(=O)c2cnccn2)c2cccc(F)c2)cc1 (stereo unspecified)	USP8 block 30.4, USP30 block 65.5
Cc1ccc(C(=O)CCC(=O)OCC(=O)c2ccc3[nH]c(=O)[nH]c3c2)cc1	USP17 inh 55, USP30 block 34, USP28 inh 52
CC(C)C(NS(=O)(=O)c1ccc2ccccc2c1)C(=O)NCCN1CCOCC1 (stereo unspecified)	none
Cc1c(-c2ccccc2)oc2c(C(=O)OCC(=O)Nc3ccccc3F)cccc2c1=O	USP17 inh 67.4
CCCNC(=O)N1CCc2c(c(-c3nc(Cc4ccccc4)no3)nn2C)C1	none
